Results reported in PubChem BioAssay (NCATS).
Inconclusive results are not listed. A call without a number means that no potency is given here. Calls of active or inactive are those of the source. The call rests on the fitted dose curve; in most records, active means well fitted activation curve with a large enough effect; inconclusive means small, poorly fitted or top-dose-only effect; inactive means flat fitted curve, though single readings scatter. Where a SMILES comes first, the peptide text is derived from it. [ ]: non-standard residue; d: D form. ξ: configuration not given here. ξTyr(βOH) = NC(C(=O)O)C(O)c1ccc(O)cc1

Assay: Primary redox qHTS assay for identification of artifact compounds. (AID 1845223)
Conditions: Amplex Red/HRP redox cycling with DTT, fluorescence; series mostly up to 53.8 µM
How it was run: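 Amplex Red (25 uM) and HRP (250 mU/mL) in HBSS, with compounds for 15 min, then 250 uM DTT for 30 min, room temperature, dark. Fluorescence 525/598 nm read; normalized to DMSO and 10 uM DA3003; Hill fit.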

SMILES	Potency	redox activity (% of DA3003)
Cc1ccccc1N1CCN(S(=O)(=O)C[C@]23CC[C@H](C[C@@H]2NC(=O)[C@@H](N)CCS(C)(=O)=O)C3(C)C)CC1	inactive	–
CC(=O)N[C@H](Cc1c[nH]c2ccccc12)C(=O)OCc1cc(C(F)(F)F)cc(C(F)(F)F)c1	inactive	–
c1ccc2c(Nc3nnc(-c4ccncc4)s3)cccc2c1	inactive	–
C[C@@H]1O[C@@H](O[C@H]2[C@H](O[C@H]3[C@H](O[C@H]4CC[C@@]5(C)C(CC[C@]6(C)C5CC=C5[C@@H]7CC(C)(C)C[C@@H](O)[C@]7(C)CC[C@]56C)[C@@]4(C)CO)O[C@H](C(=O)O)[C@@H](O)[C@@H]3O)O[C@H](CO)[C@H](O)[C@@H]2O)[C@H](O)[C@H](O)[C@H]1O (some centres undefined)	–	10.7% [at 11.5 µM] (inactive)
COC(=O)C[C@H]1C(C)(C)[C@H](OC(=O)C(C)C)C2CC3=C4CC(=O)O[C@@H](c5ccoc5)[C@]4(C)CCC3[C@@]1(C)C2=O (some centres undefined)	inactive	–
Cc1cc(-n2c(=O)[nH]c(=O)n(C)c2=O)ccc1Oc1ccc(SC(F)(F)F)cc1	inactive	–
CC[C@@H]1C(=O)O[C@]23C=C[C@@H]4C(C(=O)OC)=CO[C@H](O[C@@H]12)[C@@H]43	inactive	–
CC(C)(O)[C@@H]1CC[C@]2(CO)[C@@H](O)CC[C@](C)(O)[C@H]2[C@@H]1O[C@@H]1O[C@H](CO)[C@@H](O)[C@H](O)[C@H]1O	inactive	–
CC(C)(Oc1ccc(-c2nc3cc(Cl)ccc3s2)cc1)C(=O)O	inactive	–
C/C=C(\C)C(=O)OC[C@H]1O[C@@H](O[C@H]2[C@@H](O[C@H]3O[C@H](CO)[C@@H](O)[C@H](O)[C@H]3O[C@@H]3O[C@H](CO)[C@@H](O)[C@H](O)[C@H]3O)O[C@H](COC(=O)/C(C)=C/C)[C@@H](O)[C@@H]2O)[C@H](O)[C@@H](O)[C@@H]1O	–	-4.48% [at 11.5 µM] (inactive)
C=CC(C)(O)CC/C=C(\C)COC1O[C@H](CO)[C@@H](O)[C@H](O)[C@H]1O (some centres undefined)	inactive	–
COc1cc(Cc2cnc(N)nc2N)c(C(C)C)cc1OC	inactive	–
CCC1=C(C)C(=O)C(C)CC12C(=O)CCC2C(=O)O (centres undefined)	inactive	–
C=C1CC2C3(C)C=CC(=O)OC(C)(C)C3CC(OC(C)=O)C2(C)C2C(=O)OC(C)C(=O)C12C (centres undefined)	inactive	–
COc1ccc(C(=O)OC2C3C=COC(OC4OC(CO)C(O)C(O)C4O)C3C3(CO)OC23)cc1OC (centres undefined)	inactive	–
Oc1ccc(CC2NCCc3cc(O)c(O)cc32)cc1 (centres undefined)	inactive	–
CC(C)N(CCCNC(=O)Nc1ccc(C(C)(C)C)cc1)C[C@H]1O[C@@H](n2ccc3c(N)ncnc32)[C@H](O)[C@@H]1O	inactive	–
COc1cc(C2CC(=O)Nc3c2cc(Br)c2ccccc32)cc(OC)c1OC (centres undefined)	inactive	–
CC(C)=CC1C[C@](C)(O)[C@@H]2[C@H]3CCC4[C@@]5(C)CC[C@H](O[C@@H]6OC[C@H](O)[C@H](O[C@@H]7O[C@H](CO[C@@H]8O[C@H](CO)[C@@H](O)[C@H](O)[C@H]8O)[C@@H](O)[C@H](O)[C@H]7O)[C@H]6O[C@@H]6O[C@@H](C)[C@H](O)[C@@H](O)[C@H]6O)C(C)(C)[C@@H]5CC[C@@]4(C)[C@@]34CO[C@@]2(C4)O1 (some centres undefined)	–	14.6% [at 11.5 µM] (inactive)
C=C1CC2C3(C)C(O)CC(=O)C(C)(C)C3C(O)C(OC(C)=O)C2(C)C2C(=O)OC(C)(C(=O)OC)C(=O)C12C (centres undefined)	inactive	–

SMILES	Potency	redox activity (% of DA3003)
COc1cc(C(=O)OC[C@H]2O[C@@H](OC(C)(C)C(=O)O)[C@H](O)[C@@H](O)[C@@H]2O)cc(OC)c1O	inactive	–
COc1cccc(C)c1C(=O)O[C@@H]1C[C@H](O[C@H]2[C@H](O)C[C@H](O[C@@H]3CCC[C@H]4[C@H]3C=C[C@@H]3CCCC/C=C/[C@H]5C=C(C(=O)O)[C@@H](C)C[C@@]56OC(=O)C(=C6O)OC(=O)[C@@]34C)O[C@@H]2C)O[C@H](C)[C@H]1O	–	-8.49% [at 11.5 µM] (inactive)
Fc1ccc(-c2c3cccc(C(F)(F)F)c3nn2Cc2ccc(F)cc2Cl)cc1	inactive	–
CC(=O)O[C@@H]1C[C@@H](C)[C@](O)(CCC2=CC(=O)OC2)[C@@]2(C)CCCC(C)(C)C12 (some centres undefined)	inactive	–
CC(=O)O[C@@H]1[C@@H](O)[C@H](C)O[C@@H](O[C@H]2[C@@H]3C=CO[C@@H](O[C@@H]4O[C@H](CO)[C@@H](O)[C@H](O)[C@H]4OC(C)=O)[C@@H]3[C@@]3(CO)O[C@@H]23)[C@@H]1OC(=O)/C=C/c1ccc(O)cc1	inactive	–
CC(C)=CCC[C@@](C)(O)[C@H]1CC[C@]2(C)[C@@H]1[C@H](O)CC1[C@@]3(C)CC[C@H](O[C@@H]4O[C@H](CO)[C@@H](O)[C@H](O)[C@H]4O[C@@H]4O[C@H](CO)[C@@H](O)[C@H](O)[C@H]4O)C(C)(C)[C@@H]3CC[C@]12C (some centres undefined)	inactive	–
C=CC1(C)CC=C2C(CCC3C(C)(C(=O)O)CCCC23C)C1 (centres undefined)	inactive	–
CC(CCO)CCC1C2(C)CCCC(C)(C)C2CC[C@@]1(C)O (some centres undefined)	inactive	–
CC(C)C(O)(CO)CCO[C@@H]1O[C@H](CO[C@H]2OC[C@](O)(CO)[C@H]2O)[C@@H](O)[C@H](O)[C@H]1O (some centres undefined)	inactive	–
C[C@]1(O)CC[C@@H]2C(C(=O)O)=CO[C@@H](O[C@@H]3O[C@H](CO)[C@@H](O)[C@H](O)[C@H]3O)[C@@H]21	inactive	–
COc1cc(/C=C/C(=O)OCC2OC(OC3(CO)OC(CO)C(O)C3O)C(O)C(O)C2O)ccc1O (centres undefined)	inactive	–
COc1ccc(N2CCN(CCCNC(=O)Cn3c(=O)c4cccn4c4c(C)ccnc43)CC2)cc1	inactive	–
CC1CCC2(C(=O)O)CCC3(C)C(=CCC4C5(C)C[C@@H](O)[C@@H](O)C(C)(CO)C5CCC43C)C2C1(C)O (some centres undefined)	inactive	–
CN1CCc2cc(Cl)c(O)cc2[C@@H](c2cccc3c2OCC3)C1	inactive	–
CC(C)C1NC(=O)CNC(=O)C2CCCN2C(=O)C(Cc2c[nH]c3ccccc23)NC(=O)CNC(=O)C(C(O)c2ccc(O)cc2)NC(=O)CNC1=O (centres undefined) (cyclo(G[ξTyr(βOH)]GWPGV); configuration not given here)	inactive	–
CC1(C)C=Cc2c(ccc3c2N=C2C(C)(C)[C@@H]4C[C@]56CCCN5C(=O)[C@@]4(C[C@]23O)NC6=O)O1	inactive	–
CC1=C(CO)C2(C)CCCC(C)(C)C2C(O)C1O (centres undefined)	inactive	–
CC(=O)OC(C)(C)/C=C/C(=O)[C@](C)(O)C1[C@H](O)C[C@@]2(C)[C@@H]3CC=C4[C@@H](C[C@H](O[C@@H]5O[C@H](CO)[C@@H](O)[C@H](O)[C@H]5O)C(=O)C4(C)C)[C@]3(C)C(=O)C[C@]12C (some centres undefined)	inactive	–
C/C=C/C=C/C(O)=C1/C(=O)[C@]2(C)C3/C(=C(O)/C=C/C=C/C)C(=O)C4(C)C1[C@]1(C)O[C@@]4(O)[C@@]3(C)O[C@@]12O	inactive	–
